Assay results taken from ChEMBL document CHEMBL3433997, “St. Jude Leishmania screening dataset” (2016).

Tests used:
Format in all cases: functional
[1] = target: Solute carrier family 2, facilitated glucose transporter member 1 (Homo sapiens) (UniProt P11166); test: ST_JUDE_LEISH: Cytotoxicity at 2uM final concentration against transgenic Leishmania Mexicana promastigotes LmGLUT1 that are glucose transport deficient and complemented with the human glucose transporter GLUT1. Activity is measured by DNA content using SYBR green in vitro
Sequence of Solute carrier family 2, facilitated glucose transporter member 1 (Homo sapiens) (P11166 whole entry): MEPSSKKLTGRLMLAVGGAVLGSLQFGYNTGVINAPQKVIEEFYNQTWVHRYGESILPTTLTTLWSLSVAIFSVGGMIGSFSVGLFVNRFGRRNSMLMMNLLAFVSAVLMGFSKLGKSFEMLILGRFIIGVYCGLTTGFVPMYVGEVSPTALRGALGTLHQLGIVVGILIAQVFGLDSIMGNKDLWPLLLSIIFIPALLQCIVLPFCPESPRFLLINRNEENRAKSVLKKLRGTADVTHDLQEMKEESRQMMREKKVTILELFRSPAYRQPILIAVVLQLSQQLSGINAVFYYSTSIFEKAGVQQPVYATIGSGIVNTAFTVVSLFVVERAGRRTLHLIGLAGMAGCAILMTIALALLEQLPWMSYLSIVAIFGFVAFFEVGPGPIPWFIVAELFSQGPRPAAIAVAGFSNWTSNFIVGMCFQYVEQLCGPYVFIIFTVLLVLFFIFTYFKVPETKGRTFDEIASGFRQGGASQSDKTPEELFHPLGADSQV

[2] = target: Hexose transporter 1 (Plasmodium falciparum) (UniProt O97467); test: ST_JUDE_LEISH: Cytotoxicity at 2uM final concentration against transgenic Leishmania Mexicana promastigotes LmPfHT that are glucose transport deficient and complemented with the Plasmodium falciparum hexose transporter. Activity is measured by DNA content using SYBR green in vitro
[3] = target: Glucose transporter (Leishmania mexicana) (UniProt O61059); test: ST_JUDE_LEISH: Cytotoxicity at 2uM final concentration against transgenic Leishmania Mexicana promastigotes LmGT2 that are glucose transport deficient and complemented with the L. Mexicana glucose transporter 2. Activity is measured by DNA content using SYBR green in vitro

Cc1ncccc1-c1cccc2c(NC(=O)Nc3ccc4nccc(N5CCN(C)CC5)c4c3)cccc12
inhibition [1]: 4.96%
inhibition [2]: 3.58%
inhibition [3]: 1.71%

CN(C)c1ccc(C=C2SC(=O)N=C2Nc2ccccc2)cc1
inhibition [1]: 1.62%
inhibition [2]: 0.09%
inhibition [3]: 0.57%

CCCCCCNC(=O)C1Cc2c([nH]c3ccc(C)cc23)C2(CCN(Cc3ccccc3)CC2)N1 (stereo not drawn)
inhibition [1]: 0.98%
inhibition [2]: 0.07%
inhibition [3]: 1.33%

Cc1cc(N)c2cc(NC(=O)c3cccc(C(=O)Nc4ccc5nc(C)cc(N)c5c4)c3)ccc2n1
inhibition [1]: -0.38%
inhibition [2]: 2.01%
inhibition [3]: -2.06%

O=C1CCCN1CCCNCc1ccc(-c2cccc(-c3nc4cc(F)ccc4[nH]3)c2)cc1
inhibition [1]: -2.56%
inhibition [2]: -0.8%
inhibition [3]: -2.7%

Cn1c(Nc2cc(C(C)(C)C)on2)nc2cc(Nc3ccnc(Nc4cccc(S(=O)(=O)N5CCOCC5)c4)n3)ccc21
inhibition [1]: 5.63%
inhibition [2]: 2.67%
inhibition [3]: -0.88%

CC(Cc1ccc(OCCN2CCN(c3ccccc3)CC2)cc1)NCC(O)c1cccc(Cl)c1F (stereo not drawn)
inhibition [1]: 2.22%
inhibition [2]: 0.09%
inhibition [3]: 1.85%

CC(C)N1CCC(N(Cc2ccc(-c3ccc(C(F)(F)F)cc3)cc2)C(=O)Cn2c(SCc3cccc(F)c3F)cc(=O)c3c2CCC3)CC1
inhibition [1]: 4.88%
inhibition [2]: -0.24%
inhibition [3]: -3.84%

Cc1[nH]c(C)c(-c2ccc(Oc3cccc(Cl)c3)cc2)c(=O)c1Cl
inhibition [1]: 9.05%
inhibition [2]: 7.78%
inhibition [3]: 4.29%

NC12CC3CC(CC(C3)C1)C2
inhibition [1]: 5.47%
inhibition [2]: 5.42%
inhibition [3]: 4.45%

O=c1c(NCCCN(Cc2ccc(F)cc2)c2ccccn2)c(NCc2ccncc2)c1=O
inhibition [1]: 4.35%
inhibition [2]: 3.53%
inhibition [3]: 5.17%

COc1cccc(CNC(=O)c2ccnc(-c3cccc(CN(C)C4CCN(C)CC4)c3)c2)c1
inhibition [1]: -0.04%
inhibition [2]: -0.18%
inhibition [3]: 1.78%

Cc1cc2c(cc1C(F)(F)F)N(C(=O)Nc1ccc(OCCN(C)C)c(C(F)(F)F)c1)CC2
inhibition [1]: 2.99%
inhibition [2]: 2.92%
inhibition [3]: 0.83%

CN(C)c1ccc(-c2ccc(C(=O)NC3CCN(Cc4cccc(C(F)(F)F)c4)CC3)s2)cc1
inhibition [1]: 4.91%
inhibition [2]: 6.03%
inhibition [3]: 3.55%

O=C(NCc1ccc(Cl)c(Cl)c1)c1ccc(C2CCCN(Cc3ccc4[nH]cnc4c3)C2)cc1 (stereo not drawn)
inhibition [1]: 5%
inhibition [2]: 9.77%
inhibition [3]: 6.17%

CC(C)(C)c1ccc(NC(=O)c2ccc(CN3CCCN(Cc4cccc(F)c4)CC3)cc2)cc1
inhibition [1]: 13.7%
inhibition [2]: 13.3%
inhibition [3]: 11.8%

Cc1cc(Nc2cccc(C(F)(F)F)c2)nc2ccc(NC(=O)c3ccc(=O)[nH]c3)cc12
inhibition [1]: -0.79%
inhibition [2]: -0.69%
inhibition [3]: -0.59%

CCc1ccc(NC(=O)c2ccc(CN3CCCN(CC4CCCCC4)CC3)cc2)cc1
inhibition [1]: 7.57%
inhibition [2]: 10.3%
inhibition [3]: 7.64%

CC(=O)Nc1cccc(C(=O)Nc2cccc(-c3ccc(-c4nc5cc(F)ccc5[nH]4)cc3)c2)c1
inhibition [1]: 2.1%
inhibition [2]: 2.11%
inhibition [3]: 1.46%

CCCC(C)Nc1nc(C)cc(N[C@@H](Cc2ccccc2)C(=O)NCCOc2ccccc2)n1 (stereo partly drawn)
inhibition [1]: 4.27%
inhibition [2]: 3.26%
inhibition [3]: 1.16%

Cc1[nH]n(-c2cccc(C(F)(F)F)c2)c(=O)c1-c1ccc(Cl)cc1
inhibition [1]: 3.56%
inhibition [2]: 6.35%
inhibition [3]: 5.69%

COc1cc(Nc2nccc(N3CCC(NC(=O)C4COc5ccccc5O4)C3)n2)cc(OC)c1OC (stereo not drawn)
inhibition [1]: 2.77%
inhibition [2]: 1.3%
inhibition [3]: 2.12%

Cc1c(S(=O)(=O)Nc2cccc(CCN3CCCCC3CCN3CCCC3)c2)sc2ccc(Cl)cc12 (stereo not drawn)
inhibition [1]: -1.39%
inhibition [2]: 2.14%
inhibition [3]: -0.62%

Cc1cc(F)ccc1-c1nc(NCCCNCCc2ccccc2)nc2c1ccc(=O)n2-c1c(F)cccc1F
inhibition [1]: 0.55%
inhibition [2]: 5.5%
inhibition [3]: 0.76%

CN(C)CCNC(=O)[C@H](Cc1ccccc1)NC(=O)c1ccc(O)c(-c2ccc(Cl)c(Cl)c2)c1
inhibition [1]: -0.64%
inhibition [2]: 1.18%
inhibition [3]: -2.32%

CCOC(=O)N1CCC(NC(=O)c2ccc(C(C)(C)C)cc2OC)CC1
inhibition [1]: 3.46%
inhibition [2]: 3.5%
inhibition [3]: 3.13%

COc1cccc2c(NN=Cc3ccc(Cl)cc3)ccnc12
inhibition [1]: 2.42%
inhibition [2]: 2.54%
inhibition [3]: 2.21%

COc1ccc(N2CCN(CCCCNC(=O)c3ccc(NC(=O)c4cc(C(F)(F)F)cc(C(F)(F)F)c4)cc3)CC2)c(OC)c1
inhibition [1]: 1.62%
inhibition [2]: 1.33%
inhibition [3]: 1.33%

Clc1ccc(CNc2nc(NCCc3c[nH]cn3)nc(Nc3ccc4c(c3)OCO4)n2)cc1
inhibition [1]: 2.28%
inhibition [2]: 2.3%
inhibition [3]: 3.66%

CCOc1ccc(-c2nonc2NC(=O)c2ccc(Cl)cc2)cc1OCC
inhibition [1]: 4.45%
inhibition [2]: 4.43%
inhibition [3]: 4.61%

O=C(NCc1cccc(C(F)(F)F)c1)C1CCCN(C(=O)c2ccc(O)c(-c3ccc(Cl)c(Cl)c3)c2)C1 (stereo not drawn)
inhibition [1]: 3.46%
inhibition [2]: 2.95%
inhibition [3]: 3.95%

COc1ccc(CCNCCCCCCNCCCc2ccc(Cl)cc2)cc1OC
inhibition [1]: 4.72%
inhibition [2]: 2.45%
inhibition [3]: 4.39%

COc1ccc(CNCC2CCC(CNCCc3ccccc3)CC2)cc1Cl (stereo not drawn)
inhibition [1]: 1.1%
inhibition [2]: 2.42%
inhibition [3]: 2.3%

COc1ccc(CNCc2ccccc2)cc1-c1ccc(S(=O)(=O)NCCN2CCCC2)s1
inhibition [1]: 1.43%
inhibition [2]: 2.19%
inhibition [3]: 4.5%

CC(=O)Nc1cccc(C(=O)Nc2nc3ccc(-c4cc(=O)[nH]c(Nc5ccccc5Cl)n4)cc3[nH]2)c1
inhibition [1]: 4.21%
inhibition [2]: 2.23%
inhibition [3]: 5.36%

Cc1ccc2c(Cl)c(C(=O)N3CC(C)OC(C)C3)sc2c1 (stereo not drawn)
inhibition [1]: 0.22%
inhibition [2]: 1.09%
inhibition [3]: 3.43%

COc1ccc2c(=O)ccn(CCN3CCC(NCc4ccc5c(n4)NC(=O)CS5)CC3)c2c1
inhibition [1]: 3.6%
inhibition [2]: 2.3%
inhibition [3]: 3.24%

Cc1cc(N[C@@H](Cc2ccccc2)C(=O)Nc2ccccc2)nc(Nc2ccccc2)n1
inhibition [1]: 5.97%
inhibition [2]: 5.91%
inhibition [3]: -0.05%

COc1ccc([N+](=O)[O-])cc1N(Cc1ccccc1-c1ccccc1)S(=O)(=O)c1ccc(C(F)(F)F)cc1[N+](=O)[O-]
inhibition [1]: 8.36%
inhibition [2]: 5.46%
inhibition [3]: -1.25%

O=C(c1ccc(-c2ccc(-c3nc4cc(C(F)(F)F)ccc4[nH]3)s2)cc1)N1CCN(CCc2ccccc2)CC1
inhibition [1]: 5.29%
inhibition [2]: 3.93%
inhibition [3]: 4.62%

COc1cc(OC)c2c(c1Cl)O[C@]1(C2=O)C(=O)C(Cc2ccccc2)(Cc2ccccc2)C(=O)C[C@H]1C
inhibition [1]: 2.41%
inhibition [2]: 3.13%
inhibition [3]: 2.6%

FC(F)(F)c1ccc(-c2ccc(CNC3CCN(CCN4CCOCC4)CC3)cc2)cc1
inhibition [1]: 1.09%
inhibition [2]: 0.81%
inhibition [3]: 3.26%

Nc1cccc(CNCc2ccc(-c3cccc(-c4nc5cc(C(F)(F)F)ccc5[nH]4)c3)cc2)c1
inhibition [1]: 0.23%
inhibition [2]: 1.1%
inhibition [3]: 1.02%

Cc1cccc2nc(-c3ccc(-c4cccc(CNCc5ccccc5)c4)s3)[nH]c12
inhibition [1]: -1.26%
inhibition [2]: -0.6%
inhibition [3]: -0.69%

NCCNC(=O)c1ccc(-c2cnc3[nH]cc(-c4ccc(C(N)=O)cc4)c3c2)cc1
inhibition [1]: 3.65%
inhibition [2]: 2.58%
inhibition [3]: 2.98%

COc1cccc(CN2CCCN(Cc3cccc(NC(=O)c4cc5ccccc5s4)c3)CC2)c1
inhibition [1]: 3.41%
inhibition [2]: 4.66%
inhibition [3]: 5.23%

O=C(Nc1ccc(S(=O)(=O)N2CCCC2)cc1)c1cc(-c2cccnc2)nc2ccc(Cl)cc12
inhibition [1]: 7.34%
inhibition [2]: 2.97%
inhibition [3]: 3.06%

CCOc1ccc(Br)cc1/C=C/C(=O)Nc1ccc2c(c1)CCCN(C)C2
inhibition [1]: 11.6%
inhibition [2]: 10.4%
inhibition [3]: 11.8%

Cc1nc(N)nc(N)c1OCc1cccc2ccccc12
inhibition [1]: 0.2%
inhibition [2]: 1.33%
inhibition [3]: -1.23%

CN1CCCN(Cc2cccc(-c3ccc(NC(=O)c4ccc(Cl)cc4)cc3)c2)CC1
inhibition [1]: 55.2%
inhibition [2]: 50.2%
inhibition [3]: 21.9%

COc1ccc2c(c1)Nc1ccc(Cl)cc1C2N (stereo not drawn)
inhibition [1]: 3.78%
inhibition [2]: 1.62%
inhibition [3]: 0.48%

Cc1ccc(C(=O)Nc2cc(C(F)(F)F)cc(C(F)(F)F)c2)cc1[N+](=O)[O-]
inhibition [1]: 9.19%
inhibition [2]: 12.4%
inhibition [3]: 7.77%

Cc1nc(C)c(-c2ccc(Oc3ccc(OC(F)(F)F)cc3)cc2)c(OC(=O)c2ccc(CN(C)C)cc2)c1Cl
inhibition [1]: 10.9%
inhibition [2]: 8.12%
inhibition [3]: 8.96%

N=C(NCCc1ccccc1Cl)c1ccc2ccccc2c1
inhibition [1]: -1.42%
inhibition [2]: -1.63%
inhibition [3]: -2.06%

Cn1cncc1-c1ccc2ncnc(Nc3ccc4c(cnn4Cc4ccccc4)c3)c2c1
inhibition [1]: 1.39%
inhibition [2]: 2.21%
inhibition [3]: 1.22%

CCN(CCCNc1nc(=S)[nH]c2cc(OC)c(OC)cc12)c1ccccc1
inhibition [1]: -0.4%
inhibition [2]: -1.25%
inhibition [3]: -4.13%

O=[N+]([O-])c1ccc(Nc2nc(N/N=C/c3ccc(-c4ccc([N+](=O)[O-])cc4)o3)nc(Nc3ccccc3)n2)cc1
inhibition [1]: 0.17%
inhibition [2]: -3.33%
inhibition [3]: -5.8%

O=C(CNc1ccc(Cl)c(S(=O)(=O)N2CCCC2)c1)Nc1ccc(Br)cc1F
inhibition [1]: -2.34%
inhibition [2]: 1.47%
inhibition [3]: 1.03%

NS(=O)(=O)c1cccc(Br)c1
inhibition [1]: 2.38%
inhibition [2]: 0.12%
inhibition [3]: 2.22%

Cc1[nH]c(CNCCCNc2cc(=O)c3ccccc3[nH]2)c(Br)c1Br
inhibition [1]: 0.62%
inhibition [2]: 1.85%
inhibition [3]: -0.49%

Cn1cc(C2CCN(CCCCCNC(=O)/C=C/c3ccc(Cl)c(Cl)c3)CC2)c2cc(O)ccc21
inhibition [1]: 1.48%
inhibition [2]: 2.56%
inhibition [3]: 1.47%

Fc1cccc(C=NN=c2cc[nH]c3ccccc23)c1
inhibition [1]: 9.03%
inhibition [2]: 6.41%
inhibition [3]: 6.88%

O=C(c1ccc(Cl)cc1)C1CCCN(C2CCN(CCc3ccccc3)CC2)C1 (stereo not drawn)
inhibition [1]: 12.5%
inhibition [2]: 17.3%
inhibition [3]: 13.8%

CC(=O)c1ccc(NC(=O)Nc2ccc(N(C)c3ccnc(NC4CC4)n3)cc2)cc1
inhibition [1]: -0.95%
inhibition [2]: -3.95%
inhibition [3]: 0.62%

Cc1ccccc1CN1CCCN(Cc2ccc(C(=O)Nc3ccc(C(C)(C)C)cc3)cc2)CC1
inhibition [1]: 6.33%
inhibition [2]: 3.39%
inhibition [3]: 3.55%

CC(C)(C)c1ccc(NC(=O)c2cccc(CN3CCCN(Cc4cccc(O)c4)CC3)c2)cc1
inhibition [1]: 6.18%
inhibition [2]: 6.24%
inhibition [3]: 1.99%

O=C(/C=C/c1ccc(Cl)cc1)NCCCCCN1CCC(C(=O)Nc2cccc(Cl)c2)CC1
inhibition [1]: 2.16%
inhibition [2]: 2.2%
inhibition [3]: 0.58%

COc1cccc(-c2csc(C(=O)NCC3CCN(Cc4ccc(C(C)C)cc4)C3)c2)c1 (stereo not drawn)
inhibition [1]: -0.64%
inhibition [2]: -1.41%
inhibition [3]: 0.03%

CC(C)n1c(C(C)(C)C)cc2c3c(N)nc(N)nc3ccc21
inhibition [1]: 52.7%
inhibition [2]: 62.4%
inhibition [3]: 44.4%

CN(C)CCCNCCS(=O)(=O)c1cccc(Nc2ccc(-c3cccc(N(C)C)c3)cn2)c1
inhibition [1]: 1.72%
inhibition [2]: 1.88%
inhibition [3]: 1.78%

O=C(NC1CCCCC1)N(Cc1cccc(-c2ccc(CNCc3ccc4c(c3)OCO4)cc2)c1)C1CCN(Cc2ccccc2)CC1
inhibition [1]: 8.67%
inhibition [2]: 5.99%
inhibition [3]: 3.16%
